Results as given in PubChem BioAssay (NCATS).
Values joined by “and” are separate entries in the source; they are usually repeats but may differ in a detail not shown here. Equal entries are not always repeated. Records with an inconclusive call do not appear. Active and inactive are the calls of the source. Unless noted, calls come from the whole dose curve; as a rule, active = well fitted curve in the direction sought with a large enough effect; inconclusive = small, poorly fitted or top-dose-only effect, or another doubt; inactive = no such curve, though single readings can be large; an effect the other way counts as inactive or inconclusive.

Columns and labels:
[1] = Cell Viability - BJ (AID 421; calls by dose curve;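 note: potency is the fitted concentration of half-maximal effect; cells exposed to compound for 40 hours at 37 °C before readout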); details: BJ fibroblast viability, qHTS
Procedure, shortened: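 Luminescent ATP signal (CellTiter-Glo, 20 min at room temperature) served as the read-out of viable BJ cells after 40 hours of compound treatment. Responses were scaled between DMSO and 100 uM tamoxifen, and AC50 values were obtained by Hill modeling.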

[2] = Cell Viability - MRC5 (AID 434; calls by dose curve;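 note: potency is the fitted concentration of half-maximal effect; cells exposed to compound for 40 hours at 37 °C; potency reflects cytotoxicity seen as loss of intracellular ATP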); details: MRC5 lung fibroblast viability, qHTS
Procedure, shortened: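 Decrease in intracellular ATP, quantified by luciferase light output, reflects compound toxicity toward MRC5 cells exposed for 40 hr in complete culture medium. Concentration-response curves, scaled between DMSO and 100 uM tamoxifen, gave AC50 values.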

[3] = target: Mitogen-activated protein kinase 10 (Mus musculus) (UniProt Q61831); assay: JNK3 AlphaScreen Assay (AID 530; active = well fitted curve in either direction with a large enough effect, not every such curve was filed as active;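 note: kinase came from lysate of stimulated human HepG2 cells; signal reports phosphorylation of biotinylated GST-cJun 1-79 at Ser73 with 10 µM ATP; % is set by controls: 0 for no effect and ±100 for the full control effect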); details: JNK3 lysate, c-Jun phosphorylation; series mostly up to 57.1 µM
Procedure, shortened: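 Phosphorylation of biotinylated GST-cJun(1-79) at Ser73 is measured by AlphaScreen proximity luminescence. Enzyme is JNK3 in HepG2 lysates activated with interleukin-1beta and tumor necrosis factor alpha; ATP is 10 uM final.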

[4] = Cell Viability - HUV-EC-C (AID 542); details: HUV-EC-C endothelial cell viability, qHTS; series mostly up to 92.2 µM; note: % is set by controls: 0 for no effect and ±100 for the full control effect; nearly all actives have a fitted effect of over 35% in size
Procedure, shortened: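 Cells were seeded at 1000 per well and incubated 5 hr at 37 °C before compound addition. After 40 hr at 37 °C, CellTiter-Glo reagent was added for 20 min and luminescence read. AC50 values came from Hill-equation modelling.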

[5] = Cellular Toxicity (caspase-3) HepG2 (AID 654); details: HepG2 caspase-3 activation, luminescence, 0% = DMSO only, 100% = tamoxifen; series mostly up to 92.2 µM;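 note: cells exposed to compound for 16 hours before reading; 0% = DMSO alone and 100% = caspase signal from 100 µM tamoxifen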
Procedure, shortened: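 Caspase 3/7 activation in HepG2 is measured as rising luminescence after a 16 hr treatment at 37 °C. Values are scaled between DMSO basal and 100 uM tamoxifen, and AC50 is fitted with the Hill equation.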

[6] = Cellular Toxicity (caspase-3) HUV-EC-C (AID 656); details: HUV-EC-C cells, caspase-3 activation (apoptosis), vehicle = 0, 100 µM tamoxifen = 100%; series mostly up to 92.2 µM
Procedure, shortened: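 HUV-EC-C endothelial cells, 1000/well, were pre-incubated 5 hr at 37°C, then exposed to compounds for 16 hr at 37°C. Caspase-Glo 3/7 luminescence was read after 20 min at room temperature. AC50 came from Hill fits, normalized to DMSO and 100 uM tamoxifen.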

[7] = Cellular Toxicity (caspase-3) SHSY5Y (AID 657); details: SH-SY5Y caspase-3 activation, DMSO zero, 10 µM staurosporine = 100%; series mostly up to 91.7 µM
Procedure, shortened: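 SH-SY5Y human neuroblastoma cells (1500/well) were treated with compounds for 16 h at 37 °C, then Caspase-Glo 3/7 luminescence was read after 1 h at room temperature. Data normalized to DMSO and 10 uM staurosporine; AC50 from Hill fits.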

[8] = Cellular Toxicity (caspase-3) BJ (AID 658); details: BJ fibroblasts, luminescence, normalized: DMSO 0%, staurosporine 100%; series mostly up to 91.7 µM
Procedure, shortened: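 Plated BJ cells (1000/well) rested 5 hr, received compound for 16 hr at 37 °C, then Caspase-Glo 3/7 reagent for 1 hr at room temperature before luminescence reading.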

[9] = Cellular Toxicity (caspase-3) MRC-5 (AID 659); details: MRC-5 cells, luminescence, normalized: DMSO 0%, 10 µM staurosporine 100%; series mostly up to 91.7 µM
Procedure, shortened: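 Apoptosis readout in MRC-5 cells: luciferase light generated after caspase 3/7 cleaves a peptide-aminoluciferin substrate, measured post 16 hr compound incubation at 37 °C.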

[10] = Cellular Toxicity (caspase-3) Mesangial (AID 660); details: mesangial cells, normalized: DMSO 0%, 100 µM tamoxifen 100%; series mostly up to 91.7 µM;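 note: combined caspase 3 and 7 activity read by Caspase-Glo luminescence; cells exposed to compound for 16 h before the caspase read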
Procedure, shortened: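 Seed cells derived from normal human renal glomeruli, incubate 5 h, add compounds across concentrations and incubate 16 h at 37 °C. Caspase 3/7 activation is then quantified by luciferase light, with AC50 derived by Hill modeling.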

[11] = Cellular Toxicity (caspase-3) H-4-II-E (AID 663); details: H-4-II-E rat hepatoma; Potency: caspase-3 activation; series mostly up to 92.2 µM; note: potency is the fitted concentration of half-maximal effect;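 for caspase-3 activation: cells exposed to compound for 16 hr before readout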
Procedure, shortened: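 Caspase 3/7 activation measured in H-4-II-E cells in complete culture medium after 16 hr treatment at 37 °C, using luciferase-coupled substrate readout; AC50 values come from Hill-equation fits of normalized concentration-response data.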

[12] = Cellular Toxicity (caspase-3) Hek293 (AID 664); details: HEK293 caspase-3 activation, DMSO = 0%, 100 µM tamoxifen = 100%; series mostly up to 92.2 µM;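 note: cells exposed to compound for 16 h at 37 °C before readout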
Procedure, shortened: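 qHTS, HEK293 (human embryonic kidney), 16 h cpd exposure in complete medium. Caspase-3/7 activation = luminescence increase; normalized to DMSO/100 uM tamoxifen; Hill-fit AC50.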

[13] = Cellular Toxicity (caspase-3) Renal Proximal Tubule (AID 667); details: renal proximal tubule cells, primary cells freshly taken from rat, solvent-only wells 0%, staurosporine 100%; series mostly up to 91.7 µM;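 note: cells exposed to compound for 16 hours at 37 °C before detection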
Procedure, shortened: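 Primary rat proximal tubule cells, 1000/well, 5 h plating at 37 °C, then compound 16 h at 37 °C. Caspase-Glo 3/7 reagent, 1 h RT, luminescence. Normalized to DMSO (basal) and 10 uM staurosporine (100%); Hill-fit AC50.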

[14] = MultiTox-Fluor Cytotoxicity Assay - LYMP1-003 - Live Cells (AID 962); details: LYMP1-003 lymphoblastoid cells, MultiTox-Fluor live-cell protease fluorescence; series mostly up to 92.2 µM;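 note: 0% = DMSO only and full loss = 92 µM tetraoctylammonium bromide; cytotoxic hits lower the live-cell protease signal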
Procedure, shortened: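 Acute cytotoxicity is scored as a drop in live-cell protease activity in human lymphoblastoid LYMP1-003 cells after 16 hr compound exposure at 37 C. AC50 values come from Hill-equation modelling of concentration-response data.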

[15] = qHTS Assay for Identification of Small Molecule Inducers of Hypoxia Response (AID 2120; active = well fitted curve in the direction sought with a large enough effect in the signal ratio, with a control signal flat, not every such curve was filed as active; the % refers to the signal ratio; note: 0% is about no effect); details: hypoxia response reporter cells, beta-lactamase ratio readout; series mostly up to 104 µM
Procedure, shortened: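 Cell-based qHTS for reporter induction: hypoxia response element controlled beta-lactamase in ME-180 cells. Compounds incubated 17 h at 37 degrees C; activity from blue/green (460/530 nm) ratio, inducers ranked by AC50.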

[16] = target: Thyroid hormone receptor beta (Homo sapiens) (UniProt P10828); assay: qHTS assay for small molecule agonists of thyroid hormone receptor beta signaling (AID 588545; calls by dose curve); details: TR-UAS-bla GripTite HEK 293, beta-lactamase ratio, agonist mode, 18 h, percent of T3 response, DMSO as zero; series mostly up to 76.7 µM
Chain of Thyroid hormone receptor beta (Homo sapiens) (P10828 whole entry, looked up): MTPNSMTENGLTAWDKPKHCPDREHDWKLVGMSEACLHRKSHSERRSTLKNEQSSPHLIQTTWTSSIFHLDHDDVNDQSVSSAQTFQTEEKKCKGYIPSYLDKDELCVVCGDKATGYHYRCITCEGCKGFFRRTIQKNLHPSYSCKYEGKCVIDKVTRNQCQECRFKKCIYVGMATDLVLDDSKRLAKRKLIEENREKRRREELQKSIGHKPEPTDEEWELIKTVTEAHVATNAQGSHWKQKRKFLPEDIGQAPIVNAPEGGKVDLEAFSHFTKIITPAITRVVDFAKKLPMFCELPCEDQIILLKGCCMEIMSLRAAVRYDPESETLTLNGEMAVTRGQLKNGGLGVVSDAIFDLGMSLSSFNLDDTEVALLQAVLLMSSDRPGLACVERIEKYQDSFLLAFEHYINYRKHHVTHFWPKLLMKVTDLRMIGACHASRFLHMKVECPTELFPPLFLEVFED
Procedure, shortened: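 Agonist activity was read as beta-lactamase CCF4 fluorescence (405 ex, 460/530 em), scaled between DMSO (0%) and 10 nM T3 (100%), then Hill-fitted for EC50 and efficacy. HEK 293 TR-UAS-bla cells in 2% charcoal/dextran FBS medium were exposed 18 h at 37 C.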

[17] = qHTS assay for small molecule antagonists of retinoid X receptor alpha signaling (AID 588546); details: HEK293T RXRa-UAS-bla, beta-lactamase ratio, antagonist mode; measured here: W530 green channel, cytotoxicity proxy;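 note: cells stimulated with 9-cis-retinoic acid as agonist; % is set by controls: 0 for no effect and ±100 for the full control effect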
Procedure, shortened: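 Beta-lactamase reporter inhibition, read as CCF4 fluorescence ratio (ex 405, em 460/530 nm) after 2 h at RT. HEK293T UAS-bla cells, 2500/well, were stimulated with 9-cis-RA at 500 or 100 nM final alongside test compound for 18 h at 37 C.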

[18] = target: Peroxisome proliferator-activated receptor alpha (Homo sapiens) (UniProt Q07869); assay: qHTS assay for small molecule agonists of the peroxisome proliferator-activated receptor alpha (PPARalpha) signaling pathway (AID 651778); details: PathHunter PPARalpha complementation, chemiluminescence, 6 h; max response: stronger effect = higher value; note: % of control where 0% means no effect
Chain of Peroxisome proliferator-activated receptor alpha (Homo sapiens) (Q07869 whole entry, looked up): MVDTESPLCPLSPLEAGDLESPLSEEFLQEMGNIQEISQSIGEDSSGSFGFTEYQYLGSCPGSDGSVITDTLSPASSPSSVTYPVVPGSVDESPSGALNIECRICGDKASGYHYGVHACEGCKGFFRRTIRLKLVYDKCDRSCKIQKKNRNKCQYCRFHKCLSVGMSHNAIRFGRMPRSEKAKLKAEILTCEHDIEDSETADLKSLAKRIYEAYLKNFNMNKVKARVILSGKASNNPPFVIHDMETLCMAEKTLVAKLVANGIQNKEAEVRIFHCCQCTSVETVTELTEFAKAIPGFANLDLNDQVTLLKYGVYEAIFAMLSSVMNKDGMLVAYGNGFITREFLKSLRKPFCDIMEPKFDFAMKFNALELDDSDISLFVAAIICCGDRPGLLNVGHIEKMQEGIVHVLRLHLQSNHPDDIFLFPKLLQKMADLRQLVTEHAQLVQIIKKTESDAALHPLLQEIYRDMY
Procedure, shortened: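 Cells plated at 2,000/well and held overnight at 37 C, 5% CO2, then compound added by pin tool for 6 hr; after PathHunter detection reagent and 60 min at room temperature, chemiluminescence from enzyme complementation was read.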

[19] = qHTS assay for small molecule agonists of the antioxidant response element (ARE) signaling pathway measured by Nrf2-dependant transcriptional activity (AID 720636; active = well fitted curve in the direction sought with a large enough effect in the repeat runs; an effect the other way counts as inactive or inconclusive; note: potency is the fitted concentration of half-maximal effect;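 for activation: HepG2 cells with an ARE-driven luciferase reporter; % of control where 0% means no effect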); details: ARE-luc HepG2, Nrf2 luciferase reporter, 16 h; series mostly up to 92.4 µM
Procedure, shortened: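 HepG2 ARE-luc reporter line, 1% dialyzed FBS; 6 hr attachment at 37 C, compound pinned in, 16 hr at 37 C/5% CO2; ONE-Glo, 30 min RT, luminescence read.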

[20] = qHTS assay for cell viability of HEK293 cells (AID 743288); details: ATP luminescence (CellTiter-Glo), 18 h; max response: stronger effect = lower value; note: nearly all actives have a fitted effect of over 50% in size; note: potency is the fitted concentration of half-maximal effect; for max response: % is set by controls: 0 for no effect and ±100 for the full control effect
Procedure, shortened: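 After 18 h compound exposure at 37 C, parental HEK293 cells (2,000/well) are lysed with CellTiter-Glo and luminescence is read following 30 min at room temperature.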

NC1=NC(S)C2N=CN=C2N1 (centres undefined)
active: Potency [1] 0.218 µM | Potency [11] 2.51 µM | Potency [20] 2.82 µM
4.34%: max response [17]
inactive: Potency [2] > 92 µM | Potency [3] | outcome [4] | outcome [5] | outcome [6] | outcome [7] | outcome [8] | outcome [9] | outcome [10] | outcome [12] | outcome [13] | Potency [14] | outcome [15] | outcome [16] | max response [18] -3.14% | Potency [19]

C=CCOC(=O)c1ccccc1C(=O)OCC=C
-4.9% and -9.66%: max response [17]
inactive: Potency [1] > 92 µM | Potency [2] > 92 µM | Potency [3] | outcome [4] | outcome [5] | outcome [6] | outcome [7] | outcome [8] | outcome [9] | outcome [10] | Potency [11] | outcome [12] | outcome [13] | Potency [14] | outcome [15] | outcome [16] | max response [18] 16.2% and -0.609% | Potency [19] | max response [20] 7.73% and -19.3%

S=C1NC=NC2N=CNC12 (centres undefined)
active: Potency [1] 0.22 µM | Potency [20] 2.24 µM
4.27%: max response [17]
inactive: Potency [2] > 92 µM | Potency [3] | outcome [4] | outcome [5] | outcome [6] | outcome [7] | outcome [8] | outcome [9] | outcome [10] | Potency [11] | outcome [12] | outcome [13] | Potency [14] | outcome [15] | outcome [16] | max response [18] -7.07% | Potency [19]

O=C1c2ccccc2C(=O)C1c1ccc2ccccc2n1
-3.83%: max response [17]
active: Potency [1] 33.1 µM | Potency [2] 30.1 µM | Potency [19] 1.54 µM and 1.33 µM | Potency [20] 39.8 µM
inactive: outcome [4] | outcome [5] | outcome [6] | outcome [7] | outcome [8] | outcome [9] | outcome [10] | Potency [11] | outcome [12] | outcome [13] | Potency [14] | outcome [15] | outcome [16] | max response [18] 1.24% and 1.1%

Cc1ccc([N+](=O)[O-])c(C)c1
-2.42% and -7.16%: max response [17]
inactive: Potency [1] > 92 µM | Potency [2] > 92 µM | Potency [3] | outcome [4] | outcome [5] | outcome [6] | outcome [7] | outcome [8] | outcome [9] | outcome [10] | Potency [11] | outcome [12] | outcome [13] | Potency [14] | outcome [15] | outcome [16] | max response [18] -4.28% and -0.811% | Potency [19] | max response [20] 0.892% and -5.18%

CCCCCCCCCCCCCCC1CO1 (centres undefined)
inactive: Potency [1] > 92 µM | Potency [2] > 92 µM | Potency [3] | outcome [4] | outcome [5] | outcome [6] | outcome [7] | outcome [8] | outcome [9] | outcome [10] | Potency [11] | outcome [12] | outcome [13] | Potency [14] | outcome [15] | outcome [16] | max response [18] -0.26% and -1.17% | Potency [19] | max response [20] -3.91% and -17.2%
-4.45% and -4.75%: max response [17]

CN(C)CCCCCCN(C)C
inactive: Potency [1] > 92 µM | Potency [2] > 92 µM | Potency [3] | outcome [4] | outcome [5] | outcome [6] | outcome [7] | outcome [8] | outcome [9] | outcome [10] | Potency [11] | outcome [12] | outcome [13] | Potency [14] | outcome [15] | outcome [16] | max response [18] -5.54% | Potency [19] | max response [20] -4.75%
-0.59%: max response [17]

O=C(O)CC(C(=O)O)C(CC(=O)O)C(=O)O (centres undefined)
inactive: Potency [1] > 92 µM | Potency [2] > 92 µM | Potency [3] | outcome [4] | outcome [5] | outcome [6] | outcome [7] | outcome [8] | outcome [9] | outcome [10] | Potency [11] | outcome [12] | outcome [13] | Potency [14] | outcome [15] | outcome [16] | max response [18] -1.2% and -0.001% | Potency [19] | max response [20] -0.385% and -19.1%
3.1% and -5.42%: max response [17]

C1OCOCO1
inactive: Potency [1] > 92 µM | Potency [2] > 92 µM | Potency [3] | outcome [4] | outcome [5] | outcome [6] | outcome [7] | outcome [8] | outcome [9] | outcome [10] | Potency [11] | outcome [12] | outcome [13] | Potency [14] | outcome [15] | outcome [16] | max response [18] -0.344% | Potency [19] | max response [20] -3.72%
-18.1%: max response [17]
